Sampled rows, rich in hits. Any-hit rate of the full collection: about 1%.
RXFP1 antag: qHTS Assay for Antagonists of the Relaxin Receptor RXFP1; Relaxin receptor 1 (Homo sapiens), Q9HBX9; HEK293-RXFP1, relaxin-stimulated cAMP HTRF, 30 min; hits give low values; activity change, negative = inhibition, % at 57.5 µM; hit rate 0.59% among 350,000;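 active means activity change of -60% or lower, but not beyond a set lower limit; inconclusive means change between -60% and -40%, or beyond the set limit; inactive means change above -40%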; further: on the % scale 0 is the no-effect control and ±100 the full control effect
gsp antagonist: qHTS for Antagonists of gsp, the Etiologic Mutation Responsible for Fibrous Dysplasia/McCune-Albright Syndrome: qHTS; gsp-mutant cells, cAMP HTRF, 30 min; Potency, µM (titrated, usually from 76.9 µM), for inactives: at the top dose activity change, negative = inhibition, most hits filed as inhibitors; hit rate 0.4% among 340,000; AID 624288, 2012; calls by dose curve; cell line not stated here;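 further: intracellular cAMP measured with PDE inhibitor Ro 20-1724 present during compound exposure; potency means the concentration at half of the fitted maximal effect; on the % scale 0 is the no-effect control and ±100 the full control effect; nearly all actives have a fitted effect of over 65% in size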
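Cells in G418 medium, seeded 16-24 h, 37C; buffer exchange to DPBS + 1 mM CaCl2, 0.5 mM MgCl2, 0.05% BSA; cpds in DMSO + […] (300 uM stock), 30 min 37C; HTRF cAMP detection.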
gsp agonist: qHTS for Agonist of gsp, the Etiologic Mutation Responsible for Fibrous Dysplasia/McCune-Albright Syndrome: qHTS | gsp mutant cells, cAMP HTRF, 30 min | Potency, µM (series often up to 76.9 µM), for inactives: at the highest dose activation (cAMP increase), most hits filed as activators | hit rate 0.13% among 340,000 | AID 624287, 2012; active means well fitted activation curve with a large enough effect; inconclusive means small, poorly fitted or top-dose-only effect, or another doubt; inactive means no such curve, though single readings can be large or run the other way; cell line not stated here;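 further: phosphodiesterase inhibitor Ro 20-1724 added with compounds to block cAMP breakdown; potency means the concentration at half of the fitted maximal effect; nearly all actives have a fitted effect of over 60% in size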
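Cells in DMEM/10% FBS with G418 were pretreated with compounds in DMSO plus […] (300 uM stock) for 30 min at 37C. cAMP was measured by HTRF (cAMP-d2 plus anti-cAMP antibody-K) after 30 min at room temperature.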
RXFP1 ag: qHTS Assay for Agonists of the Relaxin Receptor RXFP1; Relaxin receptor 1 (Homo sapiens), Q9HBX9; HEK293T-RXFP1 cAMP TR-FRET, 30 min; response scale: percent of porcine relaxin response, buffer zero; Potency, µM (top dose mostly 57.5 µM), for inactives: at the top dose activation, most hits filed as activators; hit rate 0.3% among 370,000; AID 2676, 2010; active means well fitted activation curve with a large enough effect; inconclusive means small, poorly fitted or top-dose-only effect; further: potency means the concentration at half of the fitted maximal effect; on the % scale 0 is the no-effect control and ±100 the full control effect; nearly all actives have a fitted effect of over 60% in size
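HEK293 cells stably expressing RXFP1, treated 30 min at 37C with compounds plus PDE4 inhibitor Ro 20174; cAMP measured by HTRF TR-FRET. Normalized to buffer and 29 nM porcine relaxin; EC50 by Hill fit.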
TSHR antag: Antagonists of the Thyroid Stimulating Hormone Receptor: HTS campaign. Thyrotropin receptor (Homo sapiens), P16473. TSHR-expressing cells, TSH-stimulated cAMP HTRF, 2 h; hits give low values. activity change, negative = inhibition, % at 11.5 µM. hit rate 0.2% among 330,000;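 active means activity change below a set negative limit, meaning inhibition stronger than a set level, cut at about -70% in these data; inconclusive means activity change between two set negative limits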; further: on the % scale 0 is the no-effect control and ±100 the full control effect
Target sequence (P16473 whole entry, looked up): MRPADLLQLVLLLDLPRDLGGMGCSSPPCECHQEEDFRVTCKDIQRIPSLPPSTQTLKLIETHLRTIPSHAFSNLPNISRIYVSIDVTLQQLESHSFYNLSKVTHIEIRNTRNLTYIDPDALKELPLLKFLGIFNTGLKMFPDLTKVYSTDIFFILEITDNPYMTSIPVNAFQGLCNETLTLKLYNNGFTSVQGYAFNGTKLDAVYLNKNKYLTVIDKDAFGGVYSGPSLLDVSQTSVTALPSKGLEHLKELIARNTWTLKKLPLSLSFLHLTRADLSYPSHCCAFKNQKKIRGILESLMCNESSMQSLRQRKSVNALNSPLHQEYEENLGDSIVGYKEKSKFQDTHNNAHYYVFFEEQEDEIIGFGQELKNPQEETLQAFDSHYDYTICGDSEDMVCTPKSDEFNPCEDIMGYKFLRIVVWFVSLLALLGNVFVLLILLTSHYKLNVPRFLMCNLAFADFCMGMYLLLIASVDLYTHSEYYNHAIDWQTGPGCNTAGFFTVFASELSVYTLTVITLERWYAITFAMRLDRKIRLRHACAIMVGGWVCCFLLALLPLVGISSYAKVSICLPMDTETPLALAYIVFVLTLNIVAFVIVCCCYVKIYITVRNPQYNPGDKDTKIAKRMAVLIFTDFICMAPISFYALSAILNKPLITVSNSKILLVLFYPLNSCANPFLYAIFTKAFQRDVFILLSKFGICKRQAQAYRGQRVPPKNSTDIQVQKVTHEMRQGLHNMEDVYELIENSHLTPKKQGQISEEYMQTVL
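Read-out is FRET at 665 nm (cryptate excitation 337 nm) from a cryptate-tagged anti-cAMP antibody, competed by cell cAMP against cAMP-d2. Compounds are tested on freshly harvested TSHR cells challenged with 4nM TSH (EC80) for 2 hours at 37 deg C.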
The depositor's hits bear a star; ? = inconclusive; nt = no result shown; ! = not active in a repeat; [ ] = dose if it differs, or a comment.

SMILES	RXFP1 antag	gsp antagonist	gsp agonist	RXFP1 ag	TSHR antag
COc1cccc(C(=O)Nc2ccc(NC(=O)C3CCCCC3)nc2)c1	-20.3	-7.7%	-25.9%	-6.0%	-103.0*
Cc1ccccc1C(=O)c1cccn1CC(=O)NCCN1CCN(c2cccc(C)c2C)CC1	-68.7*	-6.7%	-17.1%	1.5%	-3.1
Cc1cc(C)c2c(-n3cccc3)c(C(=O)NCCCN3CCCCC3)sc2n1	-25.6	nt	nt	15.1%	nt
CCN(CC)CCCCN1c2ccccc2Sc2ccccc21	-63.5*	10.7%	?	-1.0%	6.8
Cc1nc2ccccc2c2c1CC(C(C)(Cl)Br)O2 (stereo not drawn)	?	-11.8%	0.9%	1.6%	-29.8
O=C1C(=O)N(CCCN2CCOCC2)C(c2ccc(Cl)cc2)/C1=C(\O)c1ccc2c(c1)OCCO2 (stereo not drawn)	28.9	27.9%	11.2µM*	?	-5.1
NC(=O)C1CCN(c2nc(-c3ccc(C(F)(F)F)cc3)cs2)CC1	nt	nt	nt	nt	-21.1
CCCCCCn1c2c(c(=N)c3c1CCC3)CCC2	7.8	35.5µM*	16.2%	2.8%	-23.6
Cc1ccc(C)c(N2CCN(C(=O)C3CCN(S(=O)(=O)c4c(C)noc4C)CC3)CC2)c1	1.2	-29.7%	-26.4%	-0.2%	-11.6
Cc1ccc(NC(=O)Cn2cc(C(=O)C3CC3)c3ccccc32)cc1	-2.2	9.0%	17.1%[15.4 µM]	10µM*!	-5.6
Cc1ccc(NC(=O)/C(C#N)=C/c2cc(C)n(-c3ccc(Br)cc3)c2C)cc1C	-63.3*	nt	nt	0.4%	nt
Cc1ccc(C(=O)C(=O)O)cc1C	-8.4	nt	nt	nt	nt
COc1ccc(C[C@@H]2OC3(C=CC(=O)C=C3)O[C@H]2Cc2ccc(OC)cc2)cc1	-92.0*	-10.3%	-14.1%	nt	nt
Cc1ccc(Cn2ccnc2SCC(=O)Nc2ccccc2C(F)(F)F)cc1	-2.4	nt	nt	0.4%	nt
CCN(C(=O)C(=O)Nc1ccc2nc3n(c(=O)c2c1)CCCCC3)c1ccc(F)cc1	6.3	nt	nt	2.5%	nt
COc1cc(C(C)=O)ccc1OCCCN1CCC(c2noc3cc(F)ccc23)CC1	-9.9	nt	nt	nt	nt
S=c1nc(-c2ccc(Br)cc2)[nH]c2ccccc12	17.8	-1.2%	?	13.6%	-1.0
CCOC(=O)c1sc(NC(=O)CSc2nccc(C)n2)c(C#N)c1C	-4.3	-5.4%	-30.5%	1.5%	-9.6
Cc1ccc(-c2cc(C(=O)NCc3cnn(C)c3)c3cc(Br)ccc3n2)cc1	-2.4	?	7.5%[15.4 µM]	22.4µM*!	-0.5
Cc1nc2ccccc2c2c1CC(C)S2 (stereo not drawn)	14.3	0.6%	8.91µM*	8.2%	-2.4
COc1ccc(NC(=O)CSc2nc3[nH]c(=O)[nH]c(=O)c3s2)cc1OC	-7.3	3.7%	5.1%	0.0%	-73.4*
Cn1nc(C(F)(F)F)c2cc(C(=O)Nc3ccc(F)c(Cl)c3)sc21	-75.9*	?	14.2%	-1.4%	-24.7
CCSc1nnc(-c2ccccc2SC)o1	1.9	5.8%	?	22.4µM*	6.2
Cc1oc(-c2cccc(Cl)c2)nc1Cn1c(SCc2ccc(F)cc2)nc2cccnc21	5.0	nt	nt	6.7%	nt
CCCc1ccc(OC(C)c2nc(-c3ccc(-n4cccc4)cc3)no2)cc1 (stereo not drawn)	-4.4	nt	nt	1.1%	nt
SMILES	RXFP1 antag	gsp antagonist	gsp agonist	RXFP1 ag	TSHR antag
Cc1cc(=O)[nH]c2nnc(SCC(=O)Nc3ccc(OC(F)(F)F)cc3)n12	5.5	nt	nt	-0.8%	nt
O=C(NCc1ccc(F)cc1)c1cnc(N2CCCCC2)c2ccccc12	-61.8*	nt	nt	6.5%	nt
CCN(C(=O)c1cc2c(=O)n3ccccc3nc2s1)C1CCCCC1	-2.2	nt	-2.1%[15.4 µM]	27.6%	2.7
COc1cccc(CNC(=O)c2ccc(-c3nc(CS(=O)c4ccccc4)c(C)o3)cc2)c1 (stereo not drawn)	nt	nt	nt	-0.1%	nt
CCOc1ccc(N2C(=O)CS(=O)(=O)C23C(=O)N(Cc2cccc(Cl)c2)c2ccccc23)cc1 (stereo not drawn)	nt	nt	nt	-1.8%	nt
O=C1C=C(N2CCCCCC2)C2(CCCCC2)O1	-61.4*	-3.9%	7.6%	-1.0%	28.9
CC(=O)Nc1scc(-c2ccccc2)[n+]1-c1ccc(C)cc1	0.4	50.1µM*	41.3%	21.4%	-5.6
CCc1ccccc1NC(=O)CN(c1ccccc1)S(=O)(=O)c1ccsc1C(=O)OC	nt	nt	nt	-0.8%	nt
Cc1cc2c(cc1Cl)N(C(=O)Nc1ccc(Oc3cccnc3C)nc1)CC2	nt	nt	nt	nt	-20.5
CCCNC(=O)c1ccc(-n2c(-c3ccccc3)cc3c2CCC(C)C3)cc1 (stereo not drawn)	-35.8	nt	nt	-2.7%	nt
O=C1CC(N2CCC(c3nc4ccccc4s3)CC2)C(=O)N1Cc1ccccc1 (stereo not drawn)	-15.5	35.5µM*	6.0%	1.4%	-14.1
Cc1c(CC(=O)NCc2ccccc2)c(=O)oc2c(C)c(O)ccc12	1.8	nt	nt	8.5%	nt
CCCn1c2ccccc2c2cnn(CC(=O)N3CCC(C(=O)OCC)CC3)c(=O)c21	9.4	nt	nt	4.6%	nt
CCOc1ccccc1CN1CCc2nc(Nc3ccccc3)ncc2C1	-39.0	nt	nt	-0.7%	nt
CCC1(C(=O)O)NC(c2cc(OC)ccc2O)C2C(=O)N(Cc3ccccc3)C(=O)C21 (stereo not drawn)	nt	4.9%	-26.7%	1.0%	23.8
O=C(NNC(=O)c1cccc(S(=O)(=O)N2CCN(c3ccccc3)CC2)c1)c1ccc(Cl)cc1	nt	-8.5%	11.2µM*	-0.6%	-9.9
Cc1ccccc1-c1nn2c(=O)cc(CN3CCN(C(=O)c4ccccc4Br)CC3)nc2s1	-9.0	nt	nt	0.4%	nt
CCN(CC)S(=O)(=O)c1ccc(NC(=O)c2ccc(N(C)S(C)(=O)=O)cc2)cc1	-7.0	-2.9%	?	0.3%	-17.2
NC(=O)C1CCN(c2nc(-c3ccc4c(c3)OCO4)cs2)CC1	nt	nt	nt	nt	18.9
COc1ccc2cc(CCN3C(=O)c4ccccc4C3=O)c(=O)[nH]c2c1	nt	8.4%	11.2µM*	?	4.2
O=C(COC(=O)CNC(=O)c1ccc(Cl)cc1Cl)NC1CCCCCCC1	-61.2*	7.7%	-4.2%[15.4 µM]	0.1%	-5.7
Cc1nc2c(C(=O)NCc3ccccc3)c[nH]n2c(=O)c1Cc1ccccc1Cl	-60.4*	nt	nt	0.9%	nt
O=C(O)c1ccc(NC(=O)c2cccc(S(=O)(=O)Nc3ccc(C(=O)O)cc3)c2)cc1	5.3	-3.6%	-11.0%	2.0%	-16.4
O=C(COC(=O)COc1ccc(Cl)cc1Cl)NC1CCCCCC1	5.8	3.3%	-29.2%	0.6%	4.6
